The values that follow come from PubChem BioAssay (EPA / NIEHS).

Several values for one entry are separate records, joined by “and”; a condition that tells them apart may be missing. Identical values can stand only once. More than one record can exist for a structure, and the calls need not agree. Activity calls are given as the source filed them. How the source made its calls: active means hit-call score of the fitted dose curve at least 0.9, where 1 is the maximum; inactive means score below 0.9.

Read-out in this assay: Tissue Factor, F3 (gene 2152)
The experiment in a line: BSK_LPS_TissueFactor: BioMAP Diversity Plus: LPS Assay for Tissue Factor Biomarker Activity (AID 2283084). Conditions: primary human HUVEC with PBMC; actives raise or lower the signal. The method, then: BSK_LPS is a cell-based, multiplexed-readout assay that uses umbilical vein endothelium and peripheral blood mononuclear cells, a human vascular primary cell co-culture, with measurements taken at 24 hours after chemical dosing in a 96-well plate.BSK_LPS_TissueFactor is an assay component measured in the BSK_LPS assay. It measures CD142 Tissue Factor antibody related to regulation of gene expression using ELISA technology.Data from the assay component BSK_LPS_TissueFactor was analyzed into 1 assay endpoint. This assay endpoint, BSK_LPS_TissueFactor, was analyzed with bidirectional fitting relative to DMSO as the negative control and baseline of activity. Using a type of binding reporter, gain or loss-of-signal activity can be used to understand changes in the signaling as they relate to the gene F3. Furthermore, this assay endpoint can be referred to as a primary readout, because this assay has produced multiple assay endpoints where this one serves a signaling function. To generalize the intended target to other relatable targets, this assay endpoint is annotated to the cytokine intended target family, where the subfamily is coagulation factor.
The levels of cell surface (or secreted, indicated by the prefix "s") biomarker endpoints were measured by ELISA. Overt cytotoxicity to cells in confluent adherent cultures (all systems other than the BT system) was assessed by measuring total protein levels using sulforhodamine B (SRB) staining in parallel cultures at the time of biomarker measurements, indicated as SRB endpoints. For proliferation assays for adherent cell types, individual cell types are cultured at sub-confluence and relative cell numbers quantified by SRB staining at time points optimized for each system (48 h: 3C and CASM3C systems; 72 h: BT and HDF3CGF systems; 96 h: SAg system). SRB was performed by staining cells with 0.1% SRB after fixation with 10% TCA and reading wells at 560 nm.Viability and proliferation of PBMC (T cells) was quantified by Alamar Blue reduction for the SAg and BT systems. For PBMC viability (referred to as PBMC Cytotoxicity within the assay endpoint names), cells were plated (75,000/well in a 96-well plate) and then chemical samples added for 1 h before addition of activators, SEB and TSST-1 (20 ng/mL final concentration each). Cells were incubated for 90 h. Then, Alamar Blue (20 uL/well) (Invitrogen, Cat DAL1100) was added for 6 h, and the plates were read with a fluorescence microplate reader at 546/580 nm (excitation/emission). For PBMC proliferation, cells were plated and activated as above but incubated for only 16 h prior to addition of Alamar Blue. Plates were read after 6 h.
With `C[N+](C)(C)CCCNS(=O)(=O)C(F)(F)C(F)(F)C(F)(F)C(F)(F)C(F)(F)C(F)(F)C(F)(F)C(F)(F)F`, the AC50 is 14.1 µM (active) and the outcome was inactive. In the case of `CCCCCCCO`, the result was inactive. Consider `Oc1c(Cl)cc(Cl)c(Cl)c1Cl`, for which the AC50 was 20 µM (active).

Take `CCCCCCOC(=O)CCCCC(=O)OCCCCCC`: the result was inactive.

Take `Nc1ccc(C(=O)O)cc1`: the result was inactive. As to `CC(CCC(=O)O)(c1ccc(O)cc1)c1ccc(O)cc1`, the outcome was inactive. The same measure, in the same setting: the result for `C1CNCCN1` reads “inactive”. With `C=CC(=O)OCCCCCCCC(C)C`, the outcome was inactive. For the compound `CCOC(=O)/C=C\C(=O)OCC`, the result was inactive. As for `CCN1CN(CC)CN(CC)C1`, the result was inactive.

`CCCCCCCCCCCC(C)=O`: the outcome was inactive. As for `Oc1ccc(/C=C/c2cc(O)cc(O)c2)cc1`, the result was inactive. `CC(C)c1cccc(C(C)C)c1N`: the outcome was inactive. Same read-out and setting: the result for `O=C(O)C(F)(F)C(F)(F)C(F)(F)C(F)(F)C(=O)O` reads “inactive”.

For `CCCCCC1=CCCC1=O`, the outcome was inactive.

For `CC1=CC=C(C(C)C)CC1`, the result was inactive.

Take `c1ccc2sc(SSN3CCOCC3)nc2c1`: the outcome was inactive.

Regarding `COc1ccc(C(=O)/C(Br)=C\C(=O)O)cc1`, the AC50 was 20 µM (active) and 14.1 µM (active). Turning to `c1ccc2c(c1)[nH]c1ccccc12`, the result was inactive. `CC/C=C\C/C=C\C/C=C\CCCCCCCC(=O)OC`: the half-maximal activity concentration (AC50) was 12.6 µM (active). Turning to `CCNc1nc(NC(C)(C)C)nc(OC)n1`, the outcome was inactive. Regarding `O=C1CCCCCCCCCCCN1`, the result was inactive. Same read-out and setting: with `O=C1CCCCCCCCCCC1` the entry was “inactive”; with `Clc1cc(Cl)c(Cl)c(Cl)c1Cl`, “inactive”.

As to `C=CC(=O)NC(C)(C)C`, the outcome was inactive. `C=CC(=O)OCC(C)OCC(C)OCC(C)OC(=O)C=C` (stereo not given): the AC50 was 10.6 µM (active).

With `CCCCCCCCC(CO)CCCCCC` (stereo not given), the result was inactive. Consider `CCCCC1C(=O)N(c2ccccc2)N(c2ccccc2)C1=O`, for which the outcome was inactive. Consider `Nc1nc(N)nc(-c2ccccc2)n1`, for which the outcome was inactive.

Consider `Fc1ccc(Br)cc1`, for which the result was inactive.

Regarding `Oc1ccccc1Cc1ccccc1O`, the result was inactive. As to `Cc1c(O)cccc1O`, the outcome was inactive. Regarding `CC(C)[N+](C)(CCOC(=O)C1c2ccccc2Oc2ccccc21)C(C)C`, the result was inactive. For `CCCCCCC=O`, the result was inactive. Same read-out and setting: the result for `COC(OC)(C(=O)c1ccccc1)c1ccccc1` reads “inactive”. For the compound `CCc1cccc(C)c1N(C(=O)CS(=O)(=O)O)C(C)COC` (stereo not given), the result was inactive.

Regarding `O=C(Cl)c1c(Cl)c(Cl)c(C(=O)Cl)c(Cl)c1Cl`, the outcome was inactive.

For `CCCCCCCCCCCC(=O)N(C)CC(=O)O`, the outcome was inactive. For `CC(C)C(=O)OCCc1ccccc1`, the outcome was inactive.
